A340 absorber = compound absorbs light at 340 nm; compound absorbance at 340 nm, fold over control; fold change at 10 µM; 65,000 tested, under 10 active;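 active = at 10 µM dose, initial 340 nm absorbance at least 2 fold that of control wells; inactive = change under 2 fold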;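 note: initial absorbance extrapolated from kinetic A340 decline of NADH oxidation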
Spn MK inh = blocks S. pneumoniae mevalonate kinase; purified MK, PK/LDH-coupled NADH absorbance 340 nm; inhibition, % at 10 µM; 0.48% of 65,000 active; AID 555;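 active = ranked among the strongest by inhibition in the single 10 µM screen, a fixed top-ranked set picked for dose follow-up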
PMK inhibit = S. pneumoniae PMK inhibition. purified PMK, PK/LDH-coupled NADH absorbance 340 nm. inhibition, % at 10 µM. 0.49% of 65,000 active. AID 539;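 active = top-ranked compounds by inhibition in the single 10 µM screen, taking a fixed number of the strongest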;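 note: 0% = full reaction with DMSO carrier and 100% = background rate without enzyme reaction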
DPM-DC inhibit = S. pneumoniae DPM-DC inhibition. 0.49% of 65,000 active. purified DPM-DC, PK/LDH coupled NADH fluorescence. calls only at 10 µM;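 active = the 320 compounds with the highest percent inhibition in the single-dose primary screen, excluding strongly autofluorescent ones, cut at about 32% in these data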;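 note: kinetic rate of NADH fluorescence loss reporting ADP formed by the decarboxylase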
NADH coupling = inhibition of NAD/NADH coupling enzymes, library profiling | coupled PK/LDH NADH assays, four targets | 0.02% of 65,000 active | IC50, µM (highest dose often 10 µM), for inactives: at the highest dose inhibition;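 active = single-dose screening hits from any of four coupled enzyme assays that gave an IC50 when retested across doses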;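 note: the DPM-DC format reads NADH fluorescence rather than 340 nm absorbance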
Autofluor 339 = intrinsic fluorescence of library compounds, ex339/em460 – biochemical, MLSMR library, data from DPM-DC assay, artefact control, profiling panel; fluorescence fold increase at 10 µM; 5.5% of 65,000 active; compound autofluorescence, ex339/em460 nm, NADH buffer; hits give high values; 1 = no-compound wells, NADH background; AID 709;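 active = at 10 µM, mean starting fluorescence two-fold or more over control wells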;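 note: signal is the first read of a kinetic run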
Active calls of the source: *; i = inactive; . = no result shown; + = active, no number. Most compounds without a hit are left out; they make up all but 6.8% or so of the library.

SMILES | A340 absorber | Spn MK inh | PMK inhibit | DPM-DC inhibit | NADH coupling | Autofluor 339
CCOc1ccc(Nc2nc(Cc3nnc(SCC(=O)NCC4CCCO4)n3C)cs2)cc1 (configuration not stated) | 0.95 | 5.0 | 16.0 | i | 7.0% | 1.07
CC1=C(C(=O)OCC2CCCO2)C(c2ccncc2)C2=C(CCCC2=O)N1 (configuration not stated) | 1.05 | 2.0 | 6.0 | + | 18.0% | 1.42
O=C(NC1CCCC1)c1ccc(S(=O)(=O)N2CCCC2)cc1 | 1 | 6.0 | 11.0 | i | 2.0% | 2.09*
COc1cc(OC)cc(C(C(=O)NCc2ccccc2)N(Cc2ccco2)C(=O)c2ccno2)c1 (configuration not stated) | 1.02 | 8.0 | 0.0 | i | 3.0% | 1.1
Cc1ccc2nc(SCC(=O)N3CCCC3)[nH]c2c1 | 0.99 | 6.0 | 17.0 | i | 8.0% | 1.03
CCOc1c(C)cc(-c2ncccc2O)cc1C | 1.06 | 11.0 | 2.0 | i | 14.0% | 3.79*
O=C(Nc1cccc(Cl)c1)Nc1ccc2c(c1)OCO2 | 1.06 | 1.0 | 8.0 | i | 3.0% | 1.12
COC(=O)C1=C(C)NC2=C(C(=O)CCC2)C1c1ccccn1 (configuration not stated) | 1.1 | 4.0 | 5.0 | . | 5.0% | 2.14*
COc1ccccc1N(C(=O)c1snc(C(N)=O)c1N)C(C(=O)NCCC(C)C)c1ccco1 (configuration not stated) | 1.09 | 7.0 | 7.0 | i | 10.0% | 2.47*
CC(C)Cc1nnc(NS(=O)(=O)c2ccc(Cl)cc2)s1 | 1 | 1.0 | 6.0 | i | 1.0% | 1.08
CN(CC(=O)NCc1ccc2c(c1)OCO2)S(=O)(=O)c1ccc(Br)s1 | 1.03 | 0.0 | 14.0 | i | 5.0% | 1.12
O=c1[nH]c2cc3c(cc2cc1C(c1nnnn1CC1CCCO1)N1CCCC1)OCO3 (configuration not stated) | 1.09 | 9.0 | 13.0 | . | 11.0% | 4.79*
O=C(CN1CCN(C2CCCCC2)CC1)c1ccc2cc[nH]c2c1 | 1.15 | 0.0 | 1.0 | . | 1.0% | 2.1*
N#CCCNC(=O)CCN1CCOCC1 | 1.01 | 14.0 | 8.0 | i | 10.0% | 1.12
N#Cc1ccc(CSc2nnc(NC(=O)CN3C(=O)C4CC=CCC4C3=O)s2)cc1 (configuration not stated) | 1.01 | 0.0 | 9.0 | i | 3.0% | 1.07
Cc1nc(NCCO)c(C#N)c2c1COC(C)(C)C2 | 1.06 | 0.0 | 3.0 | . | 2.0% | 1.98
Cn1c(=O)[nH]c(=O)c2c1nc(NC1CCCCC1)n2Cc1ccccc1 | 0.98 | 37.0 | 17.0 | + | 31.0% | 2.53*
CCCNC(=O)c1c(C)cc(=O)oc1C | 1.22 | 0.0 | 16.0 | i | 12.0% | 2.06*
O=C(COC(=O)c1cccc(NC(=O)c2ccco2)c1)c1ccc(Br)cc1 | 1.04 | 0.0 | 0.0 | i | 0.0% | 1.13
NC(=O)C1CCN(c2nc(-c3ccccc3)nc3c2oc2ccccc23)CC1 | 1.04 | 5.0 | 1.0 | i | 2.0% | 2.15*
CCOC(=O)N1CCC(N2Cc3cccc(C(=O)NCc4ccccn4)c3C2=O)CC1 | 1.04 | 1.0 | 8.0 | i | 3.0% | 1.11
CCN1CCN(C(=O)c2cnn3c(C(F)F)cc(-c4ccc(C)cc4)nc23)CC1 | 1.12 | 9.0 | 9.0 | i | 13.0% | 2.27*
O=C(c1ccco1)N1CCN(C(=O)c2cnn3c(C(F)(F)F)cc(-c4cccs4)nc23)CC1 | 1.1 | 7.0 | 5.0 | . | 6.0% | 3.63*
C1=C(c2ccc(-c3ccccc3)cc2)Nc2ncnn2C1c1ccco1 (configuration not stated) | 1.08 | 8.0 | 10.0 | . | 9.0% | 3.85*
Cc1cc2ncn(C3CC(=O)N(Cc4ccc(N5CCCC5=O)cc4)C3=O)c2cc1C (configuration not stated) | 1.03 | 4.0 | 4.0 | i | 3.0% | 1.13
SMILES | A340 absorber | Spn MK inh | PMK inhibit | DPM-DC inhibit | NADH coupling | Autofluor 339
Cc1ccc(CNC(=O)c2ccccc2NS(C)(=O)=O)cc1 | 1.03 | 13.0 | 7.0 | . | 10.0% | 3.96*
CC(=O)c1cc2c(cc1NC(=O)Nc1cccc(Cl)c1)OCCO2 | 1.04 | 6.0 | 0.0 | i | 6.0% | 2.58*
O=c1c2ccccc2nc2n1CCCS2 | 1.06 | 0.0 | 1.0 | i | 0.0% | 1.1
CCc1c(-c2ccccc2)nc2nc(C)c(C)nn12 | 1.09 | 5.0 | 0.0 | . | 3.0% | 2.15*
O=C(c1ccccc1)c1nnc(-c2ccccc2F)o1 | 1.04 | 5.0 | 0.0 | i | 3.0% | 1.06
O=C(NCc1ccco1)C1CCN(c2ccc(N3CCOCC3)nn2)CC1 | 0.99 | 12.0 | 5.0 | . | 2.0% | 2.47*
CCOC(=O)N1CCC2(CC1)CC(=O)c1c(ccc3oc(C(=O)O)c(C)c13)O2 | 1 | 9.0 | 10.0 | . | 4.0% | 3.38*
Fc1ccccc1N1CCN(Cc2nc(-c3ccc(Cl)cc3Cl)no2)CC1 | 1.04 | 6.0 | 1.0 | i | 2.0% | 1.07
O=C(O)CCc1ccc(-c2cccs2)n1CC1CCCO1 (configuration not stated) | 1.09 | 5.0 | 1.0 | i | 12.0% | 2.98*
OCCN(Cc1ccccc1)Cc1cccc(F)c1 | 1.08 | 45.0* | 0.0 | i | 15.0% | 1.17
Cc1ccc(-c2cn3cccnc3n2)cc1NC(=O)c1c(-c2ccccc2Cl)noc1C | 1.03 | 0.0 | 10.0 | . | 5.0% | 5.22*
CN1c2ccccc2-c2nc3ccccc3n2C1c1ccncc1 (configuration not stated) | 1.05 | 5.0 | 10.0 | i | 5.0% | 1.91
CCCCn1ccnc1C(=O)c1ccc(S(=O)(=O)N(CCOC)CCOC)cc1 | 1.02 | 6.0 | 17.0 | i | 8.0% | 1.07
COc1ccc(NC(=O)N(C2CCCCC2)C(C)c2ccco2)c(OC)c1 (configuration not stated) | 0.99 | 3.0 | 26.0* | i | 10.0% | 1.03
Cc1ccc(C2CC(=O)NC3=C2C(=O)CCC3)cc1Br (configuration not stated) | 1.02 | 1.0 | 12.0 | i | 4.0% | 1.15
CC(C)OC(=O)CC1=NC(=O)CS1 | 1.03 | 15.0 | 0.0 | i | 5.0% | 1.08
CC(C)(C)n1nnnc1C(c1cc2cc3c(cc2[nH]c1=O)OCO3)N1CCN(c2ccccc2)CC1 (configuration not stated) | 1.06 | 2.0 | 6.0 | + | 13.0% | 3.04*
COCc1cc(C)n(CC(=O)NC(C)c2ccccc2)c(=O)c1C#N (configuration not stated) | 1.09 | 5.0 | 13.0 | . | 9.0% | 3.77*
O=C(Cn1nnc(-c2ccccc2NC(=O)c2cccs2)n1)Nc1ccccc1 | 0.99 | 11.0 | 15.0 | i | 13.0% | 2.44*
CCCNC(=O)c1c(N)n(-c2cccc(OC)c2)c2nc3ccccc3nc12 | 1.03 | 12.0 | 7.0 | . | 10.0% | 3.82*
O=C(Nc1ccccc1C(=O)Nc1ccccc1C(=O)NCc1ccco1)c1ccco1 | 1.13 | 8.0 | 0.0 | i | 5.0% | 2.31*
CCOc1cc2nc(-c3ccc(OC)c(OC)c3)nc(N3CCOCC3)c2cc1OC | 1.09 | 10.0 | 6.0 | i | 15.0% | 1.47
COc1ccc2oc(=O)cc(C)c2c1 | 1.03 | 0.0 | 16.0 | i | 5.0% | 2.62*
COc1cc(C(=O)Nc2ccc3c(c2)OCCO3)c(-n2cnnn2)cc1OC | 1.02 | 0.0 | 10.0 | i | 8.0% | 1.02

Compound activity as filed in PubChem BioAssay.
